17 compounds from PubChem BioAssay (NCATS) can be followed below.

Several values for one entry are separate records, joined by “and”; a condition that tells them apart may be missing. Equal values may be shown once. Inconclusive results are not listed. Activity calls are given as the source filed them. The call rests on the fitted dose curve; in most records, active means well fitted curve in the direction sought with a large enough effect; inconclusive means small, poorly fitted or top-dose-only effect, or another doubt; inactive means no such curve, though single readings can be large; an effect the other way counts as inactive or inconclusive.

Assay [1] is described as follows: qHTS of pediatric cancer cell lines to identify multiple opportunities for drug repurposing: Confirmatory screen for DAOY cells (AID 1347114). Further: nearly all actives have a fitted effect of over 65% in size. Put shortly:
(§1)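 Viability measured as metabolically active cells via CellTiter-Glo luminescence following 48 hours of compound exposure, 11-point dilutions in confirmatory testing. 500-1,000 cells/well plated 5 hours before dosing; controls were DMSO and 2.3 µM bortezomib.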
For orientation: Quantitative high-throughput screening tests each substance at several concentrations.

Assay [2] can be described thus: qHTS of pediatric cancer cell lines to identify multiple opportunities for drug repurposing: Confirmatory screen for SJ-GBM2 cells (AID 1347116). Further: nearly all actives have a fitted effect of over 60% in size. Put shortly: as §1
Assay [3] can be described thus: qHTS of pediatric cancer cell lines to identify multiple opportunities for drug repurposing: Confirmatory screen for control Hh wild type fibroblast cells (AID 1347121). Further: nearly all actives have a fitted effect of over 70% in size. Put shortly: (§2)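 Viability after 48 h compound treatment at 37C, 500-1,000 cells/well, read as ATP luminescence with CellTiter-Glo. Primary screens used 11-point (MIPE, 0.78 nM-46 µM) or 8-point (NPC, 0.59 nM-46 µM) final concentrations; follow-up screens used 11-point dilutions.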

The nature of assay [4]: qHTS of pediatric cancer cell lines to identify multiple opportunities for drug repurposing: Confirmatory screen for RD cells (AID 1347124).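 Further: cells exposed to compound for 48 h before viability readout; nearly all actives have a fitted effect of over 65% in size.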 Put shortly: as §2
Assay [5] in a line: qHTS of pediatric cancer cell lines to identify multiple opportunities for drug repurposing: Confirmatory screen for NB-EBc1 cells (AID 1347115).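 Further: cells exposed to compound for 48 h before the viability read; nearly all actives have a fitted effect of over 45% in size.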 A digest of the protocol: as §2
A short description of assay [6]: qHTS of pediatric cancer cell lines to identify multiple opportunities for drug repurposing: Confirmatory screen for BT-37 cells (AID 1347117). Further: nearly all actives have a fitted effect of over 55% in size. Put shortly: as §2
The nature of assay [7]: qHTS of pediatric cancer cell lines to identify multiple opportunities for drug repurposing: Confirmatory screen for TC32 cells (AID 1347118).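 Further: cells exposed to compound for 48 h before the read; nearly all actives have a fitted effect of over 65% in size.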 A digest of the protocol:
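TC32 cells, 500-1,000/well in growth medium, compound-treated 48 h at 37 °C; viability from CellTiter-Glo luminescence. Primary screen: MIPE 11-point (0.78 nM–46 µM final), NPC 8-point (0.59 nM–46 µM final); confirmatory at 11-point dilutions.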

Assay [8] is described as follows: qHTS of pediatric cancer cell lines to identify multiple opportunities for drug repurposing: Confirmatory screen for MG 63 (6-TG R) cells (AID 1347119). Further: nearly all actives have a fitted effect of over 55% in size. Put shortly: as §2
Assay [9] is described as follows: qHTS of pediatric cancer cell lines to identify multiple opportunities for drug repurposing: Confirmatory screen for Rh18 cells (AID 1347125). Further: nearly all actives have a fitted effect of over 55% in size. A digest of the protocol: as §2
Assay [10] in a line: qHTS of pediatric cancer cell lines to identify multiple opportunities for drug repurposing: Confirmatory screen for Rh30 cells (AID 1347126). Further: nearly all actives have a fitted effect of over 55% in size. A digest of the protocol: as §2
Potency means the concentration at half of the fitted maximal effect.

With `O=c1cc(-c2ccc(O)cc2)oc2cc(O)cc(O)c12`, the Potency entry in [1], in assay [2], in assay [3] and in [4] was “inactive” throughout.

Regarding `O=C(CCCCCCC(=O)Nc1ccccc1)NO`, the Potency result in assay [3] was “inactive”.

On to `CC(=O)Oc1cc2c(s1)CCN(C(C(=O)C1CC1)c1ccccc1F)C2` (configuration not stated), for which the Potency entry in assay [5], in assay [6], in [7], in [8], in [3] and in assay [9] was “inactive” each time. Moreover, the Potency in assay [2] is 4.14 µM (active); in [10] it was 2.93 µM (active).

In the case of `CCc1ccc(OCc2ccccc2C(=O)Nc2ccc3nc(C)cc(N)c3c2)cc1`, the Potency in assay [5] is 8.27 µM (active); in [2], 11.7 µM (active); in [6], 7.37 µM (active); in assay [7] it was 1.17 µM (active); in [8], 4140 nM (active); in assay [3], 9.27 µM (active). Further, the Potency in [4] and in assay [9] was 8.27 µM (active) throughout. In addition, the Potency entry in [10] is “inactive”.

`CO[C@H]1C[C@@H]2CC[C@@H](C)[C@@](O)(O2)C(=O)C(=O)N2CCCC[C@@H]2C(=O)O[C@H]([C@H](C)C[C@@H]2CC[C@H](OCCO)[C@H](OC)C2)CC(=O)[C@H](C)C=C(C)[C@@H](O)[C@@H](OC)C(=O)[C@H](C)C[C@H](C)C=CC=CC=C1C`: the Potency result in assay [5], in [2], in [3], in [4], in assay [9] and in [10] was “inactive” in each case.

Take `COc1ccc2c(Oc3ccc(NC(=O)c4c(C)n(CC(C)(C)O)n(-c5ccccc5)c4=O)cc3F)ccnc2c1`: the Potency entry in assay [6], in assay [3] and in assay [4] was “inactive” in each case.

As to `COc1cc2nc(-c3ccc(N4CCN(C)CC4)cc3)nc(NCCN3CCOCC3)c2cc1OC`, the Potency is 1.17 µM (active) in assay [1], 0.208 µM (active) in assay [4] and 0.293 µM (active) in assay [9]. For the same compound, the Potency result in assay [3] is “inactive”.

For `CC=C(C)C(=O)O[C@H]1C(C)=C[C@]23C(=O)[C@@H](C=C(CO)[C@@H](O)[C@]12O)[C@H]1[C@@H](C[C@H]3C)C1(C)C`, the Potency result in assay [5], in assay [2], in assay [6], in [3], in assay [4] and in assay [9] was “inactive” each time.

For the compound `O=C(O)c1ccc(-c2cc3cccnc3c(-c3ccc4nonc4c3)n2)cc1`, the figures for the Potency in assay [7] and in assay [4] were 2.61 µM (active) and 7.37 µM (active), respectively.

Turning to `O=C(Nc1cccc(Br)c1)c1cccc(S(=O)(=O)N2CCCCCC2)c1`, the Potency entry in [2], in assay [3], in assay [4], in [9] and in assay [10] was “inactive” each time.

With `CC[C@]1(O)C[C@@H]2CN(CCc3c([nH]c4ccccc34)[C@@](C(=O)OC)(c3cc4c(cc3OC)N(C)[C@H]3[C@@](O)(C(=O)OC)[C@H](OC(C)=O)[C@]5(CC)C=CCN6CC[C@]43[C@@H]65)C2)C1`, the Potency in [1] is 208 nM (active) and 233 nM (active); in assay [6], 737 nM (active) and 1.17 µM (active); in [7], 465 nM (active) and 827 nM (active); in assay [8], 522 nM (active) and 1.04 µM (active); in assay [4] it was 1.17 µM (active). The Potency result in [3] was “inactive”.

Turning to `CC(=NNC(=S)N1CCC1)c1ccccn1`, the Potency result in assay [5], in assay [2], in assay [6], in assay [7], in assay [8] and in assay [3] was “inactive” each time. Besides, the Potency result in [4] and in assay [9] was “inactive” throughout.

With `CO[C@H]1C(=O)[C@]2(C)[C@@H](OC)C[C@H]3OC[C@@]3(OC(C)=O)[C@H]2[C@H](OC(=O)c2ccccc2)[C@]2(O)C[C@H](OC(=O)[C@H](O)[C@@H](NC(=O)OC(C)(C)C)c3ccccc3)C(C)=C1C2(C)C`, the Potency result in assay [5], in assay [2], in assay [3] and in assay [10] was “inactive” in each case. For the same compound, the results for the Potency in assay [7] and in assay [8] were 0.0033 µM (active) and 8.3 nM (active), respectively.

For `COc1ncc(-c2ccc3nccc(-c4ccnnc4)c3c2)cc1NS(=O)(=O)c1ccc(F)cc1F`, the Potency is 8.27 µM (active) in assay [5]; 0.465 µM (active) in assay [6]; 0.0369 µM (active) in [7]; 3.7 nM (active) in assay [8]; 0.104 µM (active) in [9]; 0.0414 µM (active) in assay [10]. The Potency entry in assay [4] was “inactive”.

On to `CCOc1ccc(Nc2nc(-c3c(C)nc4ccccn34)cs2)cc1`, for which the Potency in assay [1] was 0.0465 µM (active); in assay [6], 0.293 µM (active); in [7], 0.117 µM (active); in assay [8] it was 104 nM (active). In addition, the Potency entry in assay [3], in assay [9] and in [10] was “inactive” throughout.

As to `CC1(C)CCC2=C(O1)c1ccccc1C(=O)C2=O`, the Potency in assay [2] was 1.31 µM (active); in [6], 23.3 µM (active); in assay [7] it was 23.3 µM (active); in assay [4] it was 0.465 µM (active); in assay [10], 20.8 µM (active).

With `O=C(NCc1ccncc1)C12C[C@H]3C[C@@H](C1)CC(c1ccc(Cl)cc1)(C3)C2`, the Potency in assay [1] is 13.1 µM (active); in assay [6], 20.8 µM (active); in [7] it was 9.27 µM (active). The Potency result in assay [3] and in assay [9] was “inactive” throughout.
